The results in this text go back to the supplement of paper PMC3414501.

Counter-ions that a name gives are not always drawn. A number with no mark means an inactive call.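 The calls were made as follows: active = score above 5; some higher scores were not called.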

The assay concerns S. cerevisiae SK1 pCDA2-eGFP (USY613), sporulating. Description: CDA2-GFP sporulation assay sensitivity score (z-score vs DMSO controls); higher = stronger inhibition of sporulation, active = hit call of the paper.
Regarding `COc1cc(CNC(=O)CCCC/C=C/C(C)C)ccc1O` [Capsaicin] (stock concentration (mM, diluted 1:100): 10), the “CDA2-GFP sporulation assay sensitivity score” value is -1.12.
As for `C/C=C1\[C@H]2C=C(C)C[C@]1(N)c1ccc(=O)[nH]c1C2` [Huperzine a] (stock concentration (mM, diluted 1:100): 10), the “CDA2-GFP sporulation assay sensitivity score” value was 3.17.
Then `CC(=O)N1CCN(c2ccc(OCC3COC(Cn4ccnc4)(c4ccc(Cl)cc4Cl)O3)cc2)CC1` (centres undefined) [Ketoconazole] (stock concentration (mM, diluted 1:100): 10), with 0.13.
On to `Nc1nnc(-c2cccc(Cl)c2Cl)c(N)n1` [Lamotrigine] (stock concentration (mM, diluted 1:100): 10.3), for which the “CDA2-GFP sporulation assay sensitivity score” value was 0.64.
Then `Oc1ccc(C2CNCCc3c2cc(O)c(O)c3Cl)cc1` (centres undefined) [Fenoldopam mesylate] (stock concentration (mM, diluted 1:100): 7.7), with -0.81.
Then `CN(C)CC[C@@H](c1ccc(Cl)cc1)c1ccccn1` [Dexchlorpheniramine maleate] (stock concentration (mM, diluted 1:100): 7), with 7.64.
Consider `CCOC(=O)C1=C(COCCN)NC(C)=C(C(=O)OC)C1c1ccccc1Cl` (centres undefined) [Amlodipine base] (stock concentration (mM, diluted 1:100): 13.9), for which the “CDA2-GFP sporulation assay sensitivity score” value is 5.4 (active).
Then `NC(=O)OCC(COC(N)=O)c1ccccc1` [Felbamate] (stock concentration (mM, diluted 1:100): 14), with -0.27.
As to `CN1CCN(C2=Nc3cc(F)ccc3Cc3ccccc32)CC1` [Fluperlapine] (stock concentration (mM, diluted 1:100): 10), the “CDA2-GFP sporulation assay sensitivity score” value is 17.9 (active).
On to `CCn1cc(C(=O)O)c(=O)c2cc(F)c(N3CCN(C)CC3)cc21` [Pefloxacin mesylate] (stock concentration (mM, diluted 1:100): 7.9), for which the “CDA2-GFP sporulation assay sensitivity score” value is -0.85.
Then `COc1ccc(-c2oc3c(CC=C(C)C)c(O[C@@H]4O[C@H](CO)[C@@H](O)[C@H](O)[C@H]4O)cc(O)c3c(=O)c2O[C@@H]2O[C@@H](C)[C@H](O)[C@@H](O)[C@H]2O)cc1` [Icariin] (stock concentration (mM, diluted 1:100): 10), with -1.61.
As to `CN1C(C(=O)Nc2ccccn2)=C(O)c2ccccc2S1(=O)=O` [Piroxicam] (stock concentration (mM, diluted 1:100): 10), the “CDA2-GFP sporulation assay sensitivity score” value was -3.86.
For `CNCC[C@H](Oc1cccc2ccccc12)c1cccs1` [Duloxetine hydrochloride] (stock concentration (mM, diluted 1:100): 8.9), the “CDA2-GFP sporulation assay sensitivity score” value was 16.3 (active).
Regarding `O=C1CCc2ccc(OCCCCN3CCN(c4cccc(Cl)c4Cl)CC3)cc2N1` [Aripiprazole] (stock concentration (mM, diluted 1:100): 10), the “CDA2-GFP sporulation assay sensitivity score” value was -0.09.
